Data on twelve targets can be found in the supplement of paper PMC10849652.

About 7,900 targets were measured; listed, in parts, are those with a hit and a random draw of the rest. About 0.6% of all pairs of compound and target were hits. A number with no mark means an inactive call.

Sequence of UniProt O94925 (O94925 whole entry, looked up): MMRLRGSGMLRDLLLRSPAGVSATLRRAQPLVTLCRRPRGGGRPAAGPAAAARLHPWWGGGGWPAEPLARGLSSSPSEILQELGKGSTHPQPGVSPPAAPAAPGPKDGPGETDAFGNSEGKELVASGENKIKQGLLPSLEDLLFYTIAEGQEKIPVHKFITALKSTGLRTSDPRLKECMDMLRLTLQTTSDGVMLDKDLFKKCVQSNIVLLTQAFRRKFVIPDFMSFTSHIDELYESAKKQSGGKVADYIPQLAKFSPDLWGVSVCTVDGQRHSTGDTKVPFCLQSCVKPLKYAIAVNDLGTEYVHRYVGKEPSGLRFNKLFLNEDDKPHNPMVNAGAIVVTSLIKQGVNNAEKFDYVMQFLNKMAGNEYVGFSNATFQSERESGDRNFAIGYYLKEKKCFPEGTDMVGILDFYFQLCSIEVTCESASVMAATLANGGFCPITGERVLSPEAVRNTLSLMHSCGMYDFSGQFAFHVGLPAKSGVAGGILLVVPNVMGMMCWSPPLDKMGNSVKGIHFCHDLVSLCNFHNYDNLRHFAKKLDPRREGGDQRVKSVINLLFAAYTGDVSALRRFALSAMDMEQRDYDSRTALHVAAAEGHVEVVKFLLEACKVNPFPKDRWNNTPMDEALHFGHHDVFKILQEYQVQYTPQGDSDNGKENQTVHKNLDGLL
Sequence of UniProt Q8TEQ6 (Q8TEQ6 whole entry, looked up): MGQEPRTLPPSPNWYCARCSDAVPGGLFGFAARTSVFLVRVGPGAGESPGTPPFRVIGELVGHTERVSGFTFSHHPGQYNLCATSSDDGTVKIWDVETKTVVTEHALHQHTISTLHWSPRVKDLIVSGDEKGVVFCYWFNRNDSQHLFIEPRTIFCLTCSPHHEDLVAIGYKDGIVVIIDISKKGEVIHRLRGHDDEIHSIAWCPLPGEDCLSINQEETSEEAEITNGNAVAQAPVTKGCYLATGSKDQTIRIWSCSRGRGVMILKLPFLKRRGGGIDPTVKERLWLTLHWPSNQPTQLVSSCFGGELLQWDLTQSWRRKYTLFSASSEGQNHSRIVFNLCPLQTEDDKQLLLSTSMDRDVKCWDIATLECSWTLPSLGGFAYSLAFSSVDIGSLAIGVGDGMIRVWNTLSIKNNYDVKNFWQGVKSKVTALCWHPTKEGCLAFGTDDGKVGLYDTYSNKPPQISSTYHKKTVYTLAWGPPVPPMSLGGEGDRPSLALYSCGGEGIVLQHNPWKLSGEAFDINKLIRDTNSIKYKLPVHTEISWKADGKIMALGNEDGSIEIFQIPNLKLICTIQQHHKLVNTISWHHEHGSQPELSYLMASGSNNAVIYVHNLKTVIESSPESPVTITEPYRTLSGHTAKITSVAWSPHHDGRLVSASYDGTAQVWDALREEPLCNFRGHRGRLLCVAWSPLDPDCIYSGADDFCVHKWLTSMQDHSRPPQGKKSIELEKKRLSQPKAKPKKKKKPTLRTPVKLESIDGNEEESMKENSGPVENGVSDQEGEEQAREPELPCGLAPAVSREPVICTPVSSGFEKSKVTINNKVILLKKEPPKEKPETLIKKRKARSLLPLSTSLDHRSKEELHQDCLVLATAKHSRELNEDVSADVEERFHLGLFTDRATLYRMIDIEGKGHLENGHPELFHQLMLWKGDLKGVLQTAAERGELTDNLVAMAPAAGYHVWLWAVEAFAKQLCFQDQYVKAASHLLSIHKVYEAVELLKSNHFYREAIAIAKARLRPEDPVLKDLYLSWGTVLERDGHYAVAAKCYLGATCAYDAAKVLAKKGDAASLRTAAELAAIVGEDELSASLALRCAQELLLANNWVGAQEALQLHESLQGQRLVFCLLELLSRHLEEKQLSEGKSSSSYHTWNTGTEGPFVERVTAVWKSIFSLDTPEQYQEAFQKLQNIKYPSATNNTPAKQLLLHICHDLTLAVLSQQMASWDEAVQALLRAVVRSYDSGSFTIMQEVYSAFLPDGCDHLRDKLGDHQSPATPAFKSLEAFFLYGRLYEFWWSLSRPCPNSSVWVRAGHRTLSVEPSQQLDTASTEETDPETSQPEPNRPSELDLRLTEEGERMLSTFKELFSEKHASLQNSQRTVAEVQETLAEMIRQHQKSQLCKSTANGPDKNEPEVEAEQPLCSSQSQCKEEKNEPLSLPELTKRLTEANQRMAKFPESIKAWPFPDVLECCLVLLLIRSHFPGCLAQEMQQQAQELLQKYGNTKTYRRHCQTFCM
Sequence of UniProt O15228 (O15228 whole entry, looked up): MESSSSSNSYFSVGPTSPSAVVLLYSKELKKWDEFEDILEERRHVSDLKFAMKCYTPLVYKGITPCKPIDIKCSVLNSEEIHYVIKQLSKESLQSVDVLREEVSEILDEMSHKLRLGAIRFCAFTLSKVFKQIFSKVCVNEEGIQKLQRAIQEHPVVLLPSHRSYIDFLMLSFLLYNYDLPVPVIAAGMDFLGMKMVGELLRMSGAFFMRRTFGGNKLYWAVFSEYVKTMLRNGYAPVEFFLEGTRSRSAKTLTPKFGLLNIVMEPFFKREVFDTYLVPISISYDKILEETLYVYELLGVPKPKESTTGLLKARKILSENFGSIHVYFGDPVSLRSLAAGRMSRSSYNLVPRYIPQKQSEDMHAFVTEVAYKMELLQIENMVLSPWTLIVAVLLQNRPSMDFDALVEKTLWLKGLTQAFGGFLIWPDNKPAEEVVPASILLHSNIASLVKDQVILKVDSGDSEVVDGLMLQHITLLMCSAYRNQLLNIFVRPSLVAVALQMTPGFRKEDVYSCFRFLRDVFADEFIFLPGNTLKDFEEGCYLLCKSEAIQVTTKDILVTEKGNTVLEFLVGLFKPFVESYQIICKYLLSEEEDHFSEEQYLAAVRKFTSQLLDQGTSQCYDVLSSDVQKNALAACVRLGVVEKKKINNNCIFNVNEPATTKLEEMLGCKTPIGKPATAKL
Sequence of UniProt P55795 (P55795 whole entry, looked up): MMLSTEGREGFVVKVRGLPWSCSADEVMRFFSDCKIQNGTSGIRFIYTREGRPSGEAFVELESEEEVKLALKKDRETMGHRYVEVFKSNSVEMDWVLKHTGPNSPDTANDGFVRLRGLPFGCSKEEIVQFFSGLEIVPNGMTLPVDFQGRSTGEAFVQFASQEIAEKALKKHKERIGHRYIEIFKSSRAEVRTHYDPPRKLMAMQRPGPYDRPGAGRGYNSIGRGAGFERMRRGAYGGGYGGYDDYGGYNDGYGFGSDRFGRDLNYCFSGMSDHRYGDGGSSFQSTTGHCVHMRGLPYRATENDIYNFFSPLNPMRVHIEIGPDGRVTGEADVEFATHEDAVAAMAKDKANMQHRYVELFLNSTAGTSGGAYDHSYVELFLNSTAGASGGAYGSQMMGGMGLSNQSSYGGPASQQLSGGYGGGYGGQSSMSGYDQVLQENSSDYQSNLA
Sequence of UniProt Q86VQ1 (Q86VQ1 whole entry, looked up): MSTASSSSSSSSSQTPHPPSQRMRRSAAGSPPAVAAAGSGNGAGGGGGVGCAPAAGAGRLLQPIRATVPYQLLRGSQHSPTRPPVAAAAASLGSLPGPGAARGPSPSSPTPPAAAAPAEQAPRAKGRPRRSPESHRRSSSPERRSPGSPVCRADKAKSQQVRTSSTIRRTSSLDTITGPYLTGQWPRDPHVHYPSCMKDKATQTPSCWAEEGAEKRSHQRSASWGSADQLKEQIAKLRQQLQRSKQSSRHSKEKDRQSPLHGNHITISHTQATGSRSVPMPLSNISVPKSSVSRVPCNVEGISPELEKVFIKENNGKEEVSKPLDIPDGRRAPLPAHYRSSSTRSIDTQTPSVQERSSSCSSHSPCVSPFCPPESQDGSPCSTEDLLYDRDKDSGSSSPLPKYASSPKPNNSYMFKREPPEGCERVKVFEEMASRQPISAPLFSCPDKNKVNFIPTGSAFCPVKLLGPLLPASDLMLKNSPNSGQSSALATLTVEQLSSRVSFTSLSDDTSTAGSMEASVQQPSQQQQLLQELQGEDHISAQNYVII
Sequence of UniProt P50213 (P50213 whole entry, looked up): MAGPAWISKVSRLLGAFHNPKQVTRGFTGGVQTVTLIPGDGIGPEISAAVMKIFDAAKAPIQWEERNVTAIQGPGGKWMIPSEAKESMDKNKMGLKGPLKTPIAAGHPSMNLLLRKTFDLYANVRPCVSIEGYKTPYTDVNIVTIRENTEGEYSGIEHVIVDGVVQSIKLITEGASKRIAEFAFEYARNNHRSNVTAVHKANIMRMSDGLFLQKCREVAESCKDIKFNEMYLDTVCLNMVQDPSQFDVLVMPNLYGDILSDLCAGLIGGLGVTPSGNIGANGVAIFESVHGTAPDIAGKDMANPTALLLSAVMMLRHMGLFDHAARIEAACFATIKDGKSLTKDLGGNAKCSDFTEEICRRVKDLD
Sequence of UniProt P31943 (P31943 whole entry, looked up): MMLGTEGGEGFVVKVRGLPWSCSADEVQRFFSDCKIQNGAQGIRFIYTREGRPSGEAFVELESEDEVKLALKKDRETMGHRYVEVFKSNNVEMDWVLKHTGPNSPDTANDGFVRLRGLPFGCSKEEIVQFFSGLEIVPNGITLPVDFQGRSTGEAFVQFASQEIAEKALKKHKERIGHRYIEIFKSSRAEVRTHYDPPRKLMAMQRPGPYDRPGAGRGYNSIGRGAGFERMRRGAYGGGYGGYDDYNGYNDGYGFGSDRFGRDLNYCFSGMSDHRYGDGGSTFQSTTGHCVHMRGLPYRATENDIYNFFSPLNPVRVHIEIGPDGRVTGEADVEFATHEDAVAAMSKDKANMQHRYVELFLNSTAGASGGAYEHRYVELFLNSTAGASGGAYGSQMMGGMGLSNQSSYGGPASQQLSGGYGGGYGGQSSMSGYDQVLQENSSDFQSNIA
Sequence of UniProt Q96HJ9 (Q96HJ9 whole entry, looked up): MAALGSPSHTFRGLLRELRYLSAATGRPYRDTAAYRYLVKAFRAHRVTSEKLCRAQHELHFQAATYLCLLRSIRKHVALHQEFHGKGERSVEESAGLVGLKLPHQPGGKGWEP

Compound in this experiment: Cn1cncc1[C@@](N)(c1ccc(Cl)cc1)c1ccc2c(c1)c(-c1cccc(Cl)c1)cc(=O)n2C [tipifarnib]
In words: log2 fold change, soluble protein after heating vs DMSO (PISA); higher = thermal stabilisation; K562 cells, 10 uM, 30 min; active = over 0.2 and 3.5 SD of the protein, either way, in both replicates (recomputed). In a few lines:
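Quantification of soluble protein used TMTpro 16plex LC-MS/MS, with channel sums equalised. Samples were the supernatant after 21,000xg for 90 min of pooled aliquots from K562 cells (2×10^6 cells/mL) treated with 10 μM compound for 30 min, heated for 3 min over 48°C-58°C, and extracted in PBS with 0.5% NP-40 at 4°C. Values, from duplicates, describe thermal stability against control samples on a log2 fold-change scale.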
Turning to FANCD2 isoform 1 (UniProt Q9BXW9), the log2 fold change was -0.024.
Turning to IDH3A (UniProt P50213), the log2 fold change was -0.001.
With GLCCI1 (UniProt Q86VQ1) the figure was 0.075; with FMC1 (UniProt Q96HJ9), 0.035.
For GABPA (UniProt Q06546), the log2 fold change is -0.149.
With GEMIN5 (UniProt Q8TEQ6) the figure was -0.049; with GLS (UniProt O94925), -0.071; with HEXA (UniProt P06865), 0.044.
With GEMIN2 (UniProt O14893) the figure was 0.08; with GNPAT (UniProt O15228), 0.031; with HNRNPH2 (UniProt P55795), -0.236.
Consider HNRNPH1 (UniProt P31943), for which the log2 fold change was -0.124.
